Sampled rows, rich in hits. Any-hit rate of the full collection: about 2.7%.
TrxR1 inh: inhibitors of rat thioredoxin reductase 1; O89049; Potency, µM (titrated, usually from 114 µM), without a hit: at the highest dose activity change, negative = inhibition, usual class: inhibitors; hit rate 1% among 390,000; recombinant rTrxR1, NADPH fluorescence consumption, selenite substrate; also: % is scaled to controls: 0 for no effect and ±100 for the full control effect; nearly all actives have a fitted effect of over 65% in size
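Rat TrxR1 (90 nM in the dispensed reagent) was pre-reduced with 400 uM NADPH for 5 min at room temperature, then incubated with compound for 15 min. After 400 uM selenite was added, NADPH fluorescence (Ex 340/Em 450 nm) was followed for 8 min.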
IDH1 R132H inh: inhibitors of human mutant IDH1 R132H; hit rate 0.093% among 390,000; IDH1-R132H enzyme, NADPH consumption, diaphorase/resazurin fluorescence; AID 602179; Potency, µM (top dose mostly 76.6 µM), inactives show at the highest dose activity change, negative = inhibition, hits mostly inhibitors; also: % is scaled to controls: 0 for no effect and ±100 for the full control effect; nearly all actives have a fitted effect of over 65% in size
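IDH1-R132H (0.5 ug/mL) preincubated 30 min with compound, then NADPH (0.016 mM) and alpha-KG (2 mM) added; 80 min at RT, pH 7.5. Remaining NADPH coupled via diaphorase/resazurin to fluorescence (540/590 nm); concentration-response curves normalized to no-enzyme control.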
TrxR1 substrate: substrates of rat thioredoxin reductase 1; O89049; purified TrxR1 substrate turnover, NADPH consumption readout; Potency, µM (titrated, usually from 114 µM), for the others: top-dose activity change, negative = substrate turnover; hit rate 0.01% among 390,000; also: % is scaled to controls: 0 for no effect and ±100 for the full control effect; nearly all actives have a fitted effect of over 50% in size
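Rat TrxR1, dispensed at 90 nM, was prereduced with 400 uM NADPH (final) for 5 min at ~22 deg C, then incubated with compound 15 min before 400 uM selenite. A first-read NADPH fluorescence drop versus no-compound background flagged substrates.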
GLP-1R inv ag: acts as inverse agonist at human GLP-1 receptor; Potency, µM (series often up to 38.3 µM), inactives show at the top dose activity change, negative = inhibition, actives largely listed as inhibitors; P43220; hit rate 1.6% among 410,000; HEK293 GLP-1R CRE-luciferase, luminescence, 24 h; GLP-1R form is constitutively active; also: % is scaled to controls: 0 for no effect and ±100 for the full control effect; nearly all actives have a fitted effect of over 55% in size
Target sequence (P43220 whole entry, looked up): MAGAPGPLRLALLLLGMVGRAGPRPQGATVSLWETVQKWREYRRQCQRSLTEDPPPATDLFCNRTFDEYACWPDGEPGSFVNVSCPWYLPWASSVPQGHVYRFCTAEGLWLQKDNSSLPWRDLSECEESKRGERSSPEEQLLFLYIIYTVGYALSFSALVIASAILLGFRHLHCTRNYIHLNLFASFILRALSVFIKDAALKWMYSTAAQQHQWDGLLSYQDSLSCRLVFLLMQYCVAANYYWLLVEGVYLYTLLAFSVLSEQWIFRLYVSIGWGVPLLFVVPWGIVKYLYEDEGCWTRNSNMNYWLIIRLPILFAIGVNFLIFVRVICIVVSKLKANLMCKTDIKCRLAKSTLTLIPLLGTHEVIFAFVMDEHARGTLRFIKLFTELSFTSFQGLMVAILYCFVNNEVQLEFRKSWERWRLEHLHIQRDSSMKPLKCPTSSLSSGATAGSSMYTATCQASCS
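Constitutively active GLP-1R drives a cAMP-responsive luciferase in stably transfected HEK293 cells; test compounds are added after overnight (12 h) attachment and left 24 hr, and signal loss in luminescence marks inhibition.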
GLP-1R agonist: GLP-1 receptor (human) agonism; P43220; HEK293 GLP-1R CRE-luciferase, luminescence, 4-6 h; cells express a hypersensitive GLP-1R form; Potency, µM (highest dose often 45.6 µM), without a hit: at the highest dose activation, usual class: activators; hit rate 0.007% among 380,000; AID 624172; also: % of control where 0% means no effect
GLP1R cytotox: cytotoxicity counter-screen for GLP-1 receptor inverse agonists. Potency, µM (titrated, usually from 38.3 µM), for the others: at the top dose activity change, negative = inhibition, actives largely listed as inhibitors. HEK293 cAMP-luciferase reporter cells, luminescence, 24 h. hit rate 0.13% among 410,000;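 also: loss of luciferase light is scored as toxicity; % is scaled to controls: 0 for no effect and ±100 for the full control effect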
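Compound-treated cells are incubated 24 hr at 37 deg C under 5% CO2 after a 12 hour attachment period, then luciferase detection reagent is added and luminescence is measured following 12 min at room temperature; lowered signal indicates toxicity.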
* = called active by the depositor; ? = inconclusive; · = no result given; [ ] = remark or other dose. Calls follow the shape of the dose curve; as a rule, active = well fitted curve in the direction sought with a large enough effect; inconclusive = small, poorly fitted or top-dose-only effect, or another doubt; inactive = no such curve, though single readings can be large; an effect the other way counts as inactive or inconclusive. Potency is read from the fitted curve at half-maximal effect.

SMILES	TrxR1 inh	IDH1 R132H inh	TrxR1 substrate	GLP-1R inv ag	GLP-1R agonist	GLP1R cytotox
CCCCCCC(O)C/C=C\CCCCCCCC(=O)O (stereo unspecified)	·	·	·	·	1.0%	·
COc1ccc(/C=N\n2nnc3ccccc32)cc1	7.9%	5.7%	5.8%[57.1 µM]	5.62µM*	0.4%	-3.7%
O=C(c1ccc(S(=O)(=O)Nc2cccc(C(F)(F)F)c2)cc1)N1CCN(c2ccccc2O)CC1	3.9%	3.5%	-9.6%	10µM*	2.6%	2.3%
CCCN(CCC)C(=O)CC(c1ccc(F)cc1)c1ccco1 (stereo unspecified)	35.5µM*	10.8%	-0.1%	?	-1.9%	-24.5%
CC[N+]1(C)CCC(O)(c2ccc(OC)cc2)C(C(=O)c2ccc(OC)cc2)C1 (stereo unspecified)	0.708µM*	-0.9%	3.6%	?	-7.0%	?
O=S(=O)(Nc1ccc2oc3c(c2c1)CCCC3)c1cc(Cl)ccc1Cl	12.5%	-0.2%	4.0%	11.2µM*	·	2.2%
CCCOc1ccc(NC(=O)CC2C(=O)N(CC)C(=S)N2Cc2cccs2)cc1 (stereo unspecified)	13.0%	4.7%	-3.4%	10µM*	-0.5%	-27.7%
Cc1ccc(-c2csc(N3CCC[C@@H]3C(=O)NCCn3c(C(F)(F)F)nc4ccccc43)n2)cc1	11.3%	20.5%	7.7%	?	-4.9%	-4.6%
CCOC(=O)C1CCCCN1S(=O)(=O)c1csc(C(N)=O)c1 (stereo unspecified)	5.5%	17.0%	-7.2%	-1.6%	·	4.9%
Cc1cc(C)cc(NC(=O)Cn2c(=O)n(Cc3ccc4c(c3)OCO4)c(=O)c3oc4ccccc4c32)c1	26.2%	0.0%	5.4%	-5.4%	·	-20.9%
CCCCN1CC(COCc2ccccc2)Oc2cccc(OCCN3C(=O)[C@@H]4[C@H](C3=O)C3C=C[C@H]4C3)c2S1(=O)=O (stereo partly specified)	27.3%	6.0%	2.8%	10µM*	-1.1%	-19.8%
CCN(CC(=O)NCc1ccc(Cl)cc1)C(=O)COc1ccc(Cl)cc1Br	-7.5%	5.5%	-10.1%	11.2µM*	-1.9%	-3.1%
COc1cc2[nH]c(=S)nc(Nc3ccc(NC(C)=O)cc3)c2cc1OC	10µM*	2.9%	-2.1%	4.5%	-1.8%	-1.9%
CCN(CC)CCCn1c2c(c(SCC(=O)Nc3ccc(OC(F)(F)F)cc3)nc1=O)CCC2	-2.9%	3.0%	-4.8%	3.55µM*	1.1%	-12.4%
O=C(CCN1CCC2CCC(C2)C1)c1ccccc1 (stereo unspecified)	0.708µM*	-10.8%	3.3%[11.4 µM]	17.8%	0.5%	13.4%
Cc1nc(SCC(=O)N2CCN(c3ccccc3)CC2)n[nH]1	25.4%[57.1 µM]	6.7%	8.7%[57.1 µM]	-3.7%	3.9%	5.4%
Cc1ccc(CN(C)C(=O)CCc2nc3sc4c(c3c(=O)[nH]2)CCCC4)o1	50.1µM*	0.8%	-3.0%	-10.7%	7.6%	4.9%
CCn1c(C(=O)NCc2ccc(OC(C)C)cc2)cc2oc3ccccc3c21	62.2%	·	46.5%	?	·	0.9%
CC(=O)N1CCc2c(sc3c2c(=O)n(-c2ccccc2C)c(=O)n3Cc2cccc(F)c2)C1	-10.4%	-23.3%	18.2%	-0.3%	·	-10.3%
Cc1cc(C)cc(NC(=S)NCC2CCN(C(C)c3ccccc3)C2)c1 (stereo unspecified)	-7.6%	-2.4%	2.7%	10µM*	6.9%	-28.3%
O=C(/C=C/c1ccco1)Nc1ccc(C(=O)N2CCOCC2)cc1	39.8µM*	2.0%	-10.4%	20.6%	-4.1%	22.5%
CCCCn1c(N)c(N(CCOC)C(=O)c2cc(-c3ccco3)nc3ccccc23)c(=O)[nH]c1=O	50.1µM*	-1.2%	5.8%	31.7%	-12.1%	-7.0%
CC(=O)NNC(=O)c1[nH]c2ccc(Br)cc2c1-c1ccccc1	13.4%	5.9%	-1.7%	10µM*	-3.8%	0.2%
CCC(NC(=O)C1(C)CC1(Br)Br)c1ccc(C)cc1 (stereo unspecified)	-14.5%	0.4%	-11.0%	?	-3.4%	-2.3%
O=C(NCc1nc(-c2ccccc2)no1)c1cccs1	13.6%[57.1 µM]	3.9%	3.9%[57.1 µM]	0.0%	8.6%	4.4%
CC(=O)c1ccc(OCC(=O)N(C2CCCCC2)C2CCS(=O)(=O)C2)cc1 (stereo unspecified)	-3.8%	2.6%	-7.9%	7.3%	-2.1%	-5.6%
Cc1ccc(S(=O)(=O)N2CCC(N3CCN(Cc4ccccc4)C(=O)C3=O)CC2)cc1C	3.2%[57.1 µM]	0.0%	-5.2%[57.1 µM]	-8.7%	·	1.3%
COc1cc2c(cc1OC)n(CC(=O)c1ccc(C)cc1C)c(=O)n1nc(CCn3nc(C)cc3C)nc21	-0.4%[57.1 µM]	-16.7%	-5.0%[57.1 µM]	?	·	1.6%

Source: PubChem
